Screening results as filed in PubChem.
GDH-TPI inh: GDH-TPI coupled enzyme inhibition counter-screen; GDH-TPI coupled enzyme counterscreen, NADH absorbance; inhibition, % at 4.8 µM; 360,000 tested, 1.2% active; in the data active = inhibition above about 30%;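 also: 0% = DMSO wells and 100% = wells lacking the enzyme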
Mtb hypoxia inh: reduces hypoxia-regulated biosensor signal in M. tuberculosis; M. tuberculosis hypoxia-regulated fluorescent reporter, fluorescence; fluorescence inhibition, % (no concentration beside the values); 300,000 tested, 0.1% active; in the data active = fluorescence inhibition mostly above about 23%, no sharp cut-off; inactive = mostly below about 17%
Mtb betalactam: beta-lactam sensitization of Mtb H37Rv; AID 434955; 330,000 tested, 0.27% active; inhibition, % at 25 µM; M. tuberculosis H37Rv growth with meropenem, percent inhibition; call rule not given here;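 also: growth measured after seven days incubation then overnight dye step; 0% = bacteria only wells and 100% = bacteria with antibiotic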
VHR inh abs: DUSP3 (human) phosphatase inhibition | P51452 | recombinant VHR phosphatase, pNPP absorbance | inhibition, % at 13.3 µM | 290,000 tested, 0.52% active | AID 1654; in the data active = inhibition above about 50%
Target sequence (P51452 whole entry, looked up): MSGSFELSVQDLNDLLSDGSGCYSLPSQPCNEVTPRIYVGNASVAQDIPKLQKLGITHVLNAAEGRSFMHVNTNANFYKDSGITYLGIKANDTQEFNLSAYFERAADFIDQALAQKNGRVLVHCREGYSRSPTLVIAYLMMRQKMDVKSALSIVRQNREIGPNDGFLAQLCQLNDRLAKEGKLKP
FBA Mtb inh: inhibits M. tuberculosis FBA enzyme | 360,000 tested, 2.3% active | P9WQA3 | purified M. tuberculosis FBA, fluorescence read-out | inhibition, % at 1 µM | AID 588726; in the data active = inhibition above about 27%;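 also: 0% = vehicle and 100% = reference inhibitor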
Target sequence (P9WQA3 whole entry, looked up): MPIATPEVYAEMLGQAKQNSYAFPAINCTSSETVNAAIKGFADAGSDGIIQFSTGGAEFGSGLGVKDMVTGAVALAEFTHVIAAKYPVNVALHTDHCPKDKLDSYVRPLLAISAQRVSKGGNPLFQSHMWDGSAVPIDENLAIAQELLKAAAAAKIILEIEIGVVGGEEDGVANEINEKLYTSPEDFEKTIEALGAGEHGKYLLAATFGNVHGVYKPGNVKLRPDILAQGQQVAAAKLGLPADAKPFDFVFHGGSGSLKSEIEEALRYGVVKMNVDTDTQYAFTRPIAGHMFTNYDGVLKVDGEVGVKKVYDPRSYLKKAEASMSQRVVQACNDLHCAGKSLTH
Starred values were filed as active, the others as inactive; · = no result given; + = active, no number. Only some compounds are listed: those with a hit (about 3.6% of all), similar ones and a draw of the others.

SMILES	GDH-TPI inh	Mtb hypoxia inh	Mtb betalactam	VHR inh abs	FBA Mtb inh
Cc1ccc(-c2n[nH]c(=S)n2N=Cc2cccs2)cc1	·	18	·	·	·
COc1ccc(C=CC(=O)c2ccc3cc(OC)c(OC)cc3c2)cc1OC	31*	·	·	·	-4
CCOc1ccc2ccccc2c1C=NNC(=O)c1cc(C)[nH]n1	·	2	·	·	·
Cc1ccccc1C(=O)OC1C(Cc2ccccc2)NS(=O)(=O)C2CC3C=C[C@]12O3 (stereo partly specified)	·	-2	·	·	·
COc1ccccc1CCC(=O)Nc1ccc2c(c1)CN(Cc1ccc(C)o1)CC2	18	-3	28	1	3
COc1ccc(OC)c(/C=N/NC(=O)c2cc3c(OC)c(OC)ccc3[nH]2)c1	35*	·	1	-1	1
Cc1cccn2cc(-c3ccccc3)nc12	7	·	26	34	18
NNC(=O)c1cc(Cl)ccc1Cl	-3	11	88	-11	2
O=C(C[n+]1ccccc1)NN=Cc1cc(Br)ccc1F	·	0	·	·	·
Cc1nc2ccccc2n1C1CC(=O)N(N(C)C)C1=O (stereo unspecified)	5	3	3	56*	0
O=C(NN=Cc1ccc(F)cc1)c1ccc(-n2cnnn2)cc1	·	0	·	·	·
Cc1ccc(N/N=C/c2c(C)c(C#N)c(=O)n(C)c2O)cc1C	32*	9	·	3	-3
CN(C)C(=O)CCC(=O)N(C)CC1CCCN(CCc2ccc(F)cc2)C1 (stereo unspecified)	-1	-6	1	34	188*
O=C(NCc1ccco1)C(c1ccccc1)N(C(=O)Cc1cccs1)c1cccnc1 (stereo unspecified)	1	-7	4	15	-3
O=C(NN=Cc1ccncc1)C1CC1C(=O)NN=Cc1ccncc1 (stereo unspecified)	·	10	·	·	·
Cn1c(O)c(C=NC2CCCCCC2)c(=O)[nH]c1=S	32*	15	-1	15	-8
CCCN(CC(=O)Nc1ccccc1C)C(=O)/C=C/c1ccc(OCC)c(OC)c1	34*	6	-2	·	13
Cn1c(=O)c2[nH]c(-c3ccc(S(=O)(=O)O)cc3)nc2n(C)c1=O	42*	5	100	·	·
Cc1ccsc1/C=N/NC(=O)c1nnn(-c2nonc2N)c1CN(C)c1ccccc1	37*	·	2	1	2
CC(N)=C(C#N)C(=O)COC(=O)c1cc(-c2cccc3ccccc23)nc2ccccc12	·	5	·	·	·
COc1ccc(/C=N/NC2=NS(=O)(=O)c3ccccc32)cc1OC(C)=O	32*	·	9	-20	-1
Cc1cc(NC(=O)c2ccc3nccnc3c2)ccc1Br	4	-3	-7	·	-3
CCOC(=O)/C=c1\s/c(=C\c2c(OC)ccc3ccccc23)c(=O)n1CC(=O)NCC1CCCO1 (stereo unspecified)	38*	·	·	6	-3
COc1ccc(C(=O)N(C)C2CCN(C)CC2)cc1S(=O)(=O)Nc1cc(Cl)ccc1Cl	·	-4	-1	52*	·
CCOC1OC(C(N)=O)=CC(c2ccc(Br)cc2)C1CCCO (stereo unspecified)	·	13	·	·	·
SMILES	GDH-TPI inh	Mtb hypoxia inh	Mtb betalactam	VHR inh abs	FBA Mtb inh
CCOC(=O)C1CCN(C=Nc2cc(C)on2)CC1	8	1	-14	22	+
CCOc1ccc(C=NN2C(=O)C(CC(=O)Nc3ccc(F)cc3F)SC2=NC)cc1OC (stereo unspecified)	·	3	·	·	·
CC(=O)Nc1cc(-c2ccc(S(C)(=O)=O)cc2)cn2c(-c3ccc(F)cc3)cnc12	8	·	·	·	0
COc1ccc(/C=N/Nc2nn3cnnc3c3ccccc23)cc1	35*	·	1	-26	-3
COc1ccc(NC(=O)COc2ccc(C=NO)cc2OC)cc1	·	7	·	·	·
CCN1CCN(C(=O)COc2ccc(S(=O)(=O)N3CCOCC3)cc2C)CC1	2	2	1	54*	-2
COc1ccc(NC(=O)NNC(=O)c2cc3occc3n2C)c(OC)c1	-1	-6	-4	51*	-4
N#Cc1c(N=Cc2ccc(Br)s2)sc2c1CCC2	·	8	·	·	·
COc1ccc(/C=N/N=C2\SCC(=O)N2c2c(C)n(C)n(-c3ccccc3)c2=O)cc1OC	41*	·	0	2	-2
CC=C(C)C(=O)Nc1cccc(C2=NOC3(C2)CC(C(N)=O)N(C(=O)C2(C)CC2)C3)c1 (stereo unspecified)	·	2	·	·	·
O=c1cc(-c2c(F)c(F)c(F)c(F)c2F)oc2ccccc12	1	·	100	37	0
CCNC(=O)/C(C#N)=C/c1c(N2CCCCCC2)nc2ccccn2c1=O	19	15	-1	12	135*
CCc1nc(N2CCOCC2)c(C#N)c2c1COC(C)(C)C2	10	5	-2	32	46*
CCC(=O)Nc1nc2ccc([N+](=O)[O-])cc2s1	31*	6	-13	21	3
Cc1ccc(/C=C/C(=O)Nc2nnc(C)s2)o1	32*	5	-4	-5	2
O=C(CN(c1ccc(F)cc1)S(=O)(=O)c1ccccc1)Nc1ccccc1C(=O)O	1	-5	-5	-7	5
Cc1cc(N/N=C/c2ccc(O)cc2O)nc(-n2nc(C)cc2C)n1	36*	·	100	-5	0
O=C(/C=C/c1ccc2c(c1)OCO2)c1ccc(O)cc1O	40*	-4	·	·	-10
CC1CN(C(C)CO)C(=O)c2cc(NC(=O)Nc3ccc(C(F)(F)F)cc3)ccc2OC1CN(C)C(=O)Nc1ccccc1 (stereo unspecified)	·	18	·	·	·
N#Cc1nc(Cc2cccc3ccccc23)oc1NCC1CCCO1 (stereo unspecified)	9	-7	0	19	2
O=C(Cn1nnc(-c2ccc(F)cc2)n1)Nc1cccc(S(=O)(=O)N2CCCC2)c1	6	35*	11	·	0
COc1cccc(/C=N/NC(=O)c2ccc(=O)[nH]n2)c1O	31*	·	1	20	3
Cc1nc2sc(C#N)c(N)c2c2c1CCCC2	-1	2	-4	-4	36*
O=C(O)c1ccc2ccc3ccccc3c2c1	-5	9	73	·	2
COc1ccc(-n2c(C)nn(C)c2=O)cc1	7	-1	-6	44	-3
SMILES	GDH-TPI inh	Mtb hypoxia inh	Mtb betalactam	VHR inh abs	FBA Mtb inh
O=C(NCCCO)/C(=C/c1ccc(-c2cccc([N+](=O)[O-])c2)o1)NC(=O)c1ccccc1	28	1	2	1	0
COc1ccc(COc2ccc3ccc(=O)oc3c2)cc1	11	5	9	15	6
Cc1ccc(SCC(=O)Nc2ccc(-c3nnc(-c4ccco4)o3)cc2)cc1	31*	4	-11	40	1
Cc1ccc(C=NN=C2SCC(=O)N2CC2CC2)cc1	·	12	·	·	·
Cc1nc(N2CCN(C)CC2)c2sc(=S)n(-c3ccccc3)c2n1	38*	·	-4	16	2
N#Cc1nc(-c2cccs2)oc1NCc1ccccc1	22	·	56	2	+
CN1CCN(C(=O)C2=CC(c3ccc(C(F)(F)F)cc3)CC(OCCCCO)O2)CC1 (stereo unspecified)	·	-6	·	·	·
CCOC(=O)C1C2COc3ccccc3C2N2C(=O)c3cc(OC)ccc3NC(=O)[C@@]12C (stereo partly specified)	·	7	·	·	·
O=C(NNC(=O)c1cc(F)c(F)cc1Cl)c1ccc(NS(=O)(=O)c2cccs2)cc1	4	-1	3	·	1
Cc1ccc(C)n1-c1ccc(C(=O)NCc2cccnc2)cc1	3	-2	0	17	31*
CCOC(=O)C(/C=C(\C#N)C(=O)OCC)=C(/N)N1CCN(c2ccc(Cl)cc2)CC1	59*	1	100	-2	-1
Cc1ccc(Nc2cc(C)nc3c(C)cccc23)cc1	32*	8	2	25	1
